Inconclusive results are not listed. Active and inactive are the calls of the source. Unless noted, calls come from the whole dose curve.
What was measured:
[1] = Nuclear factor erythroid 2-related factor 2/antioxidant responsive element (Nrf2/ARE) small molecule agonists: qHTS cell viability counter screen in human keratinocytes (AID 1919968; active = well fitted curve in the direction sought with a large enough effect in the repeat runs; an effect the other way counts as inactive or inconclusive; note: nearly all actives have a fitted effect of over 55% in size)
Outline: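 Parallel cytotoxicity read: KeratinoSens HaCaT cells, compound treatment 23 h, viability by CellTiter-Fluor fluorescence 1 h post-reagent.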

[2] = Nuclear factor erythroid 2-related factor 2/antioxidant responsive element (Nrf2/ARE) small molecule agonists: luciferase reporter gene qHTS assay in human keratinocytes (AID 1919969); note: nearly all actives have a fitted effect of over 35% in size
[3] = biological target: Gonadotropin-releasing hormone receptor (Homo sapiens) (UniProt P30968); assay: Human gonadotropin-releasing hormone receptor (GnRHR) small molecule agonists, calcium flux assay in GnRHR-HEK293 cells (AID 1920063); note: nearly all actives have a fitted effect of over 35% in size
Sequence of Gonadotropin-releasing hormone receptor (Homo sapiens) (P30968 whole entry, looked up): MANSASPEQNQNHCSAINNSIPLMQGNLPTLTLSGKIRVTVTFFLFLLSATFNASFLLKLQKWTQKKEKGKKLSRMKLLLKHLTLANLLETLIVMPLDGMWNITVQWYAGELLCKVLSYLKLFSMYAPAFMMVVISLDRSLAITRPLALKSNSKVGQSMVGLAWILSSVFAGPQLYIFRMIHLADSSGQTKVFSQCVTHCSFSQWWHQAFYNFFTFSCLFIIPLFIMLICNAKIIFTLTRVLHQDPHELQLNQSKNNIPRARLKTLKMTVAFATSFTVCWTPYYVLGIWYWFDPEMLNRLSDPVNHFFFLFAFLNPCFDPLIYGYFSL
Outline: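 Calcium flux, agonist mode, human GnRHR stably integrated in HEK293; dye 1 h at 37 C before compound; Ex/Em=480/540 kinetic read, 3 min; 15 concentrations, triplicate.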

[4] = biological target: KiSS-1 receptor (Homo sapiens) (UniProt Q969F8); assay: Human kisspeptin (KISS1R) small molecule agonists, calcium flux assay in KISS1R-HEK293 cells (AID 1920064; active = well fitted curve in the direction sought with a large enough effect in the repeat runs; an effect the other way counts as inactive or inconclusive)
Sequence of KiSS-1 receptor (Homo sapiens) (Q969F8 whole entry, looked up): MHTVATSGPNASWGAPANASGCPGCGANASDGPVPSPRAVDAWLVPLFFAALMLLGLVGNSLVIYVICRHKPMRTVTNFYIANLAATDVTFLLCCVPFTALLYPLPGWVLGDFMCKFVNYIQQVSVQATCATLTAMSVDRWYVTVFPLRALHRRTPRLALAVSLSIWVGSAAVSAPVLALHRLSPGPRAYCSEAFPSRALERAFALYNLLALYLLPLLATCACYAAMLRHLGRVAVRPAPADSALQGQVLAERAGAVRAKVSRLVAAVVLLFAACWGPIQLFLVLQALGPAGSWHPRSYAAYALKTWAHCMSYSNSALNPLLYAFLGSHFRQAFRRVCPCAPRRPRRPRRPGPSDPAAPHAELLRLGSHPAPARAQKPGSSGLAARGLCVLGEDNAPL
Outline: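 Triplicate 15-concentration series were applied to dye-loaded human KISS1R HEK293 cells, and agonist-evoked calcium fluorescence was captured for 3 min.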

[5] = G protein-coupled receptor (GPCR) small molecule agonists, calcium flux assay: HEK293 wild type cell line counter screen (AID 1920065)
Outline: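 Non-specific calcium responders were flagged by adding DMSO-dissolved compounds to dye-loaded cells and reading 480/540 nm fluorescence each second for 3 min; ATP served as positive control.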

[6] = p53 small molecule agonists, cell-based qHTS assay with human liver microsomes (AID 1963577)
Outline: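 Fluorescence of the beta-lactamase reporter in p53RE-bla cells, detected with LiveBLAzer substrate (2 h, room temperature, dark), served as the read-out after 16 h compound exposure at 37 C with human liver microsomes and NADPH, each 0.5 mg/mL final.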

[7] = p53 small molecule agonists, cell-based qHTS assay with rat liver microsomes (AID 1963578)
Outline: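 Cells carrying a p53 response element–beta-lactamase reporter were plated and rested 5 h, then dosed with compound in DMSO plus rat liver microsomes and NADPH, each at 0.5 mg/mL final. After 16 h at 37 C, LiveBLAzer substrate was added for 2 h.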

[8] = p53 small molecule agonists, cell-based qHTS assay with human liver microsomes: qHTS cell viability counter screen (AID 1963579); note: nearly all actives have a fitted effect of over 45% in size
Outline: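 Cytotoxicity counter screen: p53RE-bla, 4,000 cells/well; 5 h settle, 37 C/5% CO2; cpd + HLM 0.5 mg/mL + NADPH 0.5 mg/mL (final); 16 h, 37 C; CellTiter-Glo, 30 min RT, luminescence.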

[9] = p53 small molecule agonists, cell-based qHTS assay with rat liver microsomes: qHTS cell viability counter screen (AID 1963580); note: nearly all actives have a fitted effect of over 45% in size
Outline: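 Luminescent ATP readout (CellTiter-Glo, 30 min at room temperature) reports viability of p53RE-bla HCT-116 cells after 16 h at 37 C with test compounds under metabolic activation by rat liver microsomes and NADPH at 0.5 mg/mL final each.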

[10] = p53 small molecule agonists, cell-based qHTS assay: qHTS cell viability counter screen (AID 1963581); note: nearly all actives have a fitted effect of over 45% in size
Outline: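 Multiplexed with the reporter read, a CellTiter-Glo step (30 min, room temperature) gauges ATP-based viability of HCT-116 p53RE-bla cells after 16 h compound incubation at 37 C.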

[11] = p53 small molecule agonists, cell-based qHTS assay (AID 1963582; active = well fitted activation curve with a large enough effect in the signal ratio in the repeat runs, not every such curve was filed as active; the % refers to the signal ratio)
Outline: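 Beta-lactamase reporter cells (p53RE-bla) treated with compounds for 16 h at 37 C; FRET substrate, 2 h, room temperature; fluorescence intensity.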

[12] = biological target: 5-hydroxytryptamine receptor 2A (Homo sapiens) (UniProt P28223); assay: 5-hydroxytryptamine receptor 2A (HTR2A) small molecule antagonists, cell-based qHTS assay (AID 1963586); note: nearly all actives have a fitted effect of over 45% in size
Sequence of 5-hydroxytryptamine receptor 2A (Homo sapiens) (P28223 whole entry, looked up): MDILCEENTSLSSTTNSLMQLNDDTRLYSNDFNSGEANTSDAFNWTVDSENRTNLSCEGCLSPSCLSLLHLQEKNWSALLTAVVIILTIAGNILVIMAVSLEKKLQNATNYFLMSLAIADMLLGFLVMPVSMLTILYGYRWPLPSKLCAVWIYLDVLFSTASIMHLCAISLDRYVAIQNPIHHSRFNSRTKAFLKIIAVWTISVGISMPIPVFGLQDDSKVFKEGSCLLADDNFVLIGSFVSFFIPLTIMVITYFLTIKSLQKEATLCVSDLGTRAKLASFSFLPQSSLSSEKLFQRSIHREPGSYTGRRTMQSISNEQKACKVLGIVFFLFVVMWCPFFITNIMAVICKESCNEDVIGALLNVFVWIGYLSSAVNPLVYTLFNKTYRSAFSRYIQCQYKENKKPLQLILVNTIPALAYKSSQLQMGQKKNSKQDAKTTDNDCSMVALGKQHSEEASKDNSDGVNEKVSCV
Outline: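 CHO cells stably expressing human HTR2A were plated for 18 h at 37 C, then loaded with calcium dye for 1 h. Compounds were preincubated 5 min at room temperature before DOI (4 nM solution) was added. Kinetic fluorescence was read for 3 min.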

[13] = biological target: 5-hydroxytryptamine receptor 2A (Homo sapiens) (UniProt P28223); assay: 5-hydroxytryptamine receptor 2A (HTR2A) small molecule agonists, cell-based qHTS assay (AID 1963587); note: nearly all actives have a fitted effect of over 30% in size
Outline: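 HTR2A-CHO cells, plated 18 h at 37 C/5% CO2, dye-loaded 1 h at 37 C; compounds in DMSO added by pin tool (agonist mode). Intracellular calcium flux read as kinetic fluorescence on FDSS over 2 min at 1 s intervals.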

[14] = biological target: Muscarinic acetylcholine receptor M1 (Homo sapiens) (UniProt P11229); assay: Cholinergic receptor muscarinic 1 (CHRM1) small molecule antagonists, cell-based qHTS assay (AID 1963588); note: nearly all actives have a fitted effect of over 40% in size
Sequence of Muscarinic acetylcholine receptor M1 (Homo sapiens) (P11229 whole entry, looked up): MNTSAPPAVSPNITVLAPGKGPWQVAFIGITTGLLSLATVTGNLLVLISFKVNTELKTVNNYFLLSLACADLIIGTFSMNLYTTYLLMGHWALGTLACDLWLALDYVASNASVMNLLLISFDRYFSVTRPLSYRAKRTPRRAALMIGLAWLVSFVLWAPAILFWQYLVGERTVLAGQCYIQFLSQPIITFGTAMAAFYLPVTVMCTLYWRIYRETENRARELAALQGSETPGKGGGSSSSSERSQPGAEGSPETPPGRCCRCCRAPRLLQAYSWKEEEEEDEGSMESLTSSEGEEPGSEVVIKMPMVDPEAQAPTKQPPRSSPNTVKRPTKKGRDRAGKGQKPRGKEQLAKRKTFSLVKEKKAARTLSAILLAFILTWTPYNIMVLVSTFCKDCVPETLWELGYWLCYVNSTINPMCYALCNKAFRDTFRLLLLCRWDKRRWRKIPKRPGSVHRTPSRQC
Outline: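 Compounds were tested at 15 concentrations in three independent runs. Dye-loaded CHRM1-CHO cells were exposed 5 min at room temperature before stimulation by acetylcholine added at 50nM. Intracellular calcium was read kinetically on FDSS for 3 min.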

[15] = biological target: Muscarinic acetylcholine receptor M1 (Homo sapiens) (UniProt P11229); assay: Cholinergic receptor muscarinic 1 (CHRM1) small molecule agonists, cell-based qHTS assay (AID 1963589); note: nearly all actives have a fitted effect of over 35% in size
Outline: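 qHTS, 15-point titration, 3 independent runs: compounds pin-transferred onto dye-loaded CHRM1-CHO cells (human M1), calcium fluorescence followed every second to detect agonism.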

[16] = cAMP Responsive Elements (CRE) small molecule agonists, cell-based qHTS assay (AID 1963590)
Outline: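 Quantitative HTS for CRE agonists: HEK 293T CRE-bla cells, overnight plating, 3 h compound incubation at 37 C/5% CO2, then 2 h room-temperature LiveBLAzer B/G FRET substrate loading.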

[17] = cAMP Responsive Elements (CRE) small molecule antagonists, cell-based qHTS assay (AID 1963591; active = well fitted inhibition curve with a large enough effect in the signal ratio in the repeat runs, not every such curve was filed as active; the % refers to the signal ratio)
Outline: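 Fluorescence intensity from cleaved LiveBLAzer B/G substrate (2 h, room temperature) quantified CRE-bla activity in HEK 293T cells exposed 3 h to compound with 0.25 uM final NKH477.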

[18] = biological target: Beta-2 adrenergic receptor (Homo sapiens) (UniProt P07550); assay: Adrenergic beta2 receptor (ADRB2) small molecule antagonists, cell-based qHTS assay (AID 1963592); note: series mostly up to about 92 µM; nearly all actives have a fitted effect of over 50% in size
Sequence of Beta-2 adrenergic receptor (Homo sapiens) (P07550 whole entry, looked up): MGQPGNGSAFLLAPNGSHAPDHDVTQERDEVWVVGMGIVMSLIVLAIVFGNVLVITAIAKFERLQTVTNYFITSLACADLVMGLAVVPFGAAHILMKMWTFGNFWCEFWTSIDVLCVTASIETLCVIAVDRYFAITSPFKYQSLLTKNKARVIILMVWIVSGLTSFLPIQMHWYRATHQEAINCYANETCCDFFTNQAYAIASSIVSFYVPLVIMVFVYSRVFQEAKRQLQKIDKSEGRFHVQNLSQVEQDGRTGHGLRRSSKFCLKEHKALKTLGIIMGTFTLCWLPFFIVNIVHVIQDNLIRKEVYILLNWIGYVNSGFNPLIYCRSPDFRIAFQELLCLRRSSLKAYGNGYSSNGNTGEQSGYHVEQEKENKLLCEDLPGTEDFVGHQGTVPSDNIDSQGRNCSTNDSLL
Outline: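 Assay format: CHO-ADRB2 cells, 18-20hr seeding at 37C/5% CO2, then compound plus 1nM isoproterenol agonist mix for 0.5hr RT. Homogeneous time-resolved fluorescence cAMP detection after 1hr, expressed as 665/615 nm ratio.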

[19] = biological target: D(2) dopamine receptor (Homo sapiens) (UniProt P14416); assay: Dopamine D2 receptor (DRD2) small molecule agonists, cell-based qHTS assay (AID 1963594); note: nearly all actives have a fitted effect of over 35% in size
Sequence of D(2) dopamine receptor (Homo sapiens) (P14416 whole entry, looked up): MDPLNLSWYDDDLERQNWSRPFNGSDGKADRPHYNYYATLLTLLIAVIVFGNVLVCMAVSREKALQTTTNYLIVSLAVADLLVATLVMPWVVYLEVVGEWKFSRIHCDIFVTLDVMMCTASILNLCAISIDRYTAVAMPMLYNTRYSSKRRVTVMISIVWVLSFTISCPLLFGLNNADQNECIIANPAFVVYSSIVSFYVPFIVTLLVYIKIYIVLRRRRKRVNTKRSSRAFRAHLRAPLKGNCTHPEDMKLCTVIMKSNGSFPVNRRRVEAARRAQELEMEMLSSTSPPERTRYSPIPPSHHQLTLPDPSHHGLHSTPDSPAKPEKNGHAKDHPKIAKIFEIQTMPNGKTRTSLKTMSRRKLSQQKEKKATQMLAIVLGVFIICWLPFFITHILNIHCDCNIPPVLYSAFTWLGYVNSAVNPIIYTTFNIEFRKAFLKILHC
Outline: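 HEK293 cells stably expressing DRD2 were cultured 24 h at 37 C, then given Ro20-1724 (0.1 mM final) and compounds for 10 min at room temperature. NKH477 (200nM) was then added for 30 min. cAMP was read by HTRF.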

[20] = biological target: D(2) dopamine receptor (Homo sapiens) (UniProt P14416); assay: Dopamine D2 receptor (DRD2) small molecule antagonists, cell-based qHTS assay (AID 1963595; active = well fitted inhibition curve with a large enough effect in the signal ratio in the repeat runs, with a control signal flat; the % refers to the signal ratio)
Outline: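 Antagonism was scored as restored cAMP in HEK293-DRD2 cells. These cells were stimulated with 200 nM NKH477 and 12 nM quinpirole for 30 min at room temperature, in the presence of 0.1 mM Ro20-1724.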
% is set by controls: 0 for no effect and ±100 for the full control effect.

NC(=O)CCCCC(N)=O
inactive: Potency [1] | Potency [2] | Potency [3] | Potency [4] | Potency [5] | Potency [6] | Potency [7] | Potency [8] | Potency [9] | Potency [10] | Potency [11] | Potency [12] | Potency [13] | Potency [14] | Potency [15] | Potency [16] | Potency [17] | Potency [18] | Potency [19] | Potency [20]

CC/C=C\CCOC(=O)C(C)C
inactive: Potency [1] | Potency [2] | Potency [3] | Potency [4] | Potency [5] | Potency [6] | Potency [7] | Potency [8] | Potency [9] | Potency [10] | Potency [11] | Potency [12] | Potency [13] | Potency [14] | Potency [15] | Potency [16] | Potency [17] | Potency [18] | Potency [19] | Potency [20]

Nc1ccncc1N
inactive: Potency [1] | Potency [2] | Potency [3] | Potency [4] | Potency [5] | Potency [6] | Potency [7] | Potency [8] | Potency [9] | Potency [10] | Potency [11] | Potency [12] | Potency [13] | Potency [14] | Potency [15] | Potency [16] | Potency [17] | Potency [18] | Potency [19] | Potency [20]

CCC(C)c1ccccc1 (centres undefined)
inactive: Potency [1] | Potency [2] | Potency [3] | Potency [4] | Potency [5] | Potency [6] | Potency [7] | Potency [8] | Potency [9] | Potency [10] | Potency [11] | Potency [12] | Potency [13] | Potency [14] | Potency [15] | Potency [16] | Potency [17] | Potency [18] | Potency [19] | Potency [20]

CCCCCCC1(C)CCC(=O)O1 (centres undefined)
inactive: Potency [1] | Potency [2] | Potency [3] | Potency [4] | Potency [5] | Potency [6] | Potency [7] | Potency [8] | Potency [9] | Potency [10] | Potency [11] | Potency [12] | Potency [13] | Potency [14] | Potency [15] | Potency [16] | Potency [17] | Potency [18] | Potency [19] | Potency [20]

Cc1onc(-c2ccccc2)c1C(=O)Cl
inactive: Potency [1] | Potency [2] | Potency [3] | Potency [4] | Potency [5] | Potency [6] | Potency [7] | Potency [8] | Potency [9] | Potency [10] | Potency [11] | Potency [12] | Potency [13] | Potency [14] | Potency [15] | Potency [16] | Potency [17] | Potency [18] | Potency [19] | Potency [20]

O=S(=O)(O)c1ccc2c(N=Nc3ccc(S(=O)(=O)O)c4ccccc34)c(O)c(S(=O)(=O)O)cc2c1
inactive: activity change, negative = cytotoxicity [1] -5.59% [at 8.39 µM] | activity, positive = activation [2] -0.366% [at 8.39 µM] | activity change [3] 18.3% [at 5.22 µM, stronger effect = higher value] | activation [4] 0.398% [at 6.97 µM] | activation [5] 6.05% [at 5.23 µM] | activation [6] -6.7% [at 5.99 µM] | activation [7] -0.431% [at 5.99 µM] | activity change, negative = cytotoxicity [8] -6.02% [at 5.99 µM] | activity change, negative = cytotoxicity [9] -3.24% [at 5.99 µM] | activity change, negative = cytotoxicity [10] -2.08% [at 5.99 µM] | activation [11] -3.84% [at 5.99 µM] | activity, negative = inhibition [12] 0.404% [at 5.62 µM] | activation [13] 12.5% [at 7.02 µM] | activity, negative = inhibition [14] -10.6% [at 5.58 µM] | activation [15] 2.33% [at 6.97 µM] | activation [16] -1.25% [at 8.39 µM] | activity change, negative = inhibition [17] -1.96% [at 8.39 µM] | activity change, negative = inhibition [18] -2.48% [at 8.39 µM] | activation [19] -0.0629% [at 8.39 µM] | activity change, negative = inhibition [20] 0.317% [at 8.38 µM]

[O]=[Zr]
inactive: Potency [1] | Potency [2] | Potency [3] | Potency [4] | Potency [5] | Potency [6] | Potency [7] | Potency [8] | Potency [9] | Potency [10] | Potency [11] | Potency [12] | Potency [13] | Potency [14] | Potency [15] | Potency [16] | Potency [17] | Potency [18] | Potency [19] | Potency [20]

CCCSSCCC
inactive: Potency [1] | Potency [2] | Potency [3] | Potency [4] | Potency [5] | Potency [6] | Potency [7] | Potency [8] | Potency [9] | Potency [10] | Potency [11] | Potency [12] | Potency [13] | Potency [14] | Potency [15] | Potency [16] | Potency [17] | Potency [18] | Potency [19] | Potency [20]

O=c1oc2c(O)c(O)cc3c(=O)oc4c(O)c(O)cc1c4c23
inactive: activity change, negative = cytotoxicity [1] -4.32% [at 19 µM] | activity, positive = activation [2] -10.8% [at 19 µM] | activity change [3] 0.294% [at 11.8 µM, stronger effect = higher value] | activation [4] -1.64% [at 15.8 µM] | activation [5] 0.163% [at 11.8 µM] | activation [6] -4.17% [at 13.5 µM] | activation [7] -5.41% [at 13.6 µM] | activity change, negative = cytotoxicity [8] 3.06% [at 13.5 µM] | activity change, negative = cytotoxicity [9] -3.76% [at 13.5 µM] | activity change, negative = cytotoxicity [10] -7.94% [at 13.5 µM] | activation [11] -1.21% [at 13.5 µM] | activity, negative = inhibition [12] -5.93% [at 12.7 µM] | activation [13] 2.19% [at 15.9 µM] | activity, negative = inhibition [14] 14.7% [at 12.6 µM] | activation [15] 0.409% [at 15.8 µM] | activation [16] -1.26% [at 19 µM] | activity change, negative = inhibition [17] -7.75% [at 18.9 µM] | activity change, negative = inhibition [18] -0.63% [at 19 µM] | activity change, negative = inhibition [20] 0.195% [at 18.9 µM]

CCOc1c(N2CCOCC2)cnn(C)c1=O
inactive: Potency [1] | Potency [2] | Potency [3] | Potency [4] | Potency [5] | Potency [6] | Potency [7] | Potency [8] | Potency [9] | Potency [10] | Potency [11] | Potency [12] | Potency [13] | Potency [14] | Potency [15] | Potency [16] | Potency [17] | Potency [18] | Potency [19] | Potency [20]
